# Experimental data published in PubChem BioAssay AID1159524 (National Center for Advancing Translational Sciences (NCATS), 2015).
# The whole screen tested about 410,000 compounds, of which about 5,100 (1.2%) were called active. About 8% were inconclusive and are not listed. For the sample, actives were picked, then their nearest neighbours and some compounds at random. A number with no mark means an inactive call. Calls come from the whole dose curve; tested in HEK293T cells.
# Experiment: High Throughput Screening for Foot and Mouth Disease Virus Antivirals; note: read-out not given here; nearly all actives have a fitted effect of over 45% in size
# Settings: FMDV antiviral cell-based qHTS; series mostly up to 57.9 µM; activity change, negative = inhibition: at the top concentration
# % is set by controls: 0 for no effect and ±100 for the full control effect; potency is the fitted concentration of half-maximal effect.
Compound,"activity change, negative = inhibition",Potency
CC[C@H](C)C(=O)N[C@H]1CCCN1C(=O)/C=C/c1ccccc1,-13.9%,–
Cc1cccnc1C(NC(=O)C1CCN(Cc2ccc(Cl)c(Cl)c2)CC1)c1ccc(Cl)cc1 (stereo not drawn),-27.1%,–
CC(C)c1nnc(NC(=O)COC(=O)/C=C/c2ccc([N+](=O)[O-])cc2)s1,-20.7%,–
COc1ccc(CCNC(=O)c2nnc(CS(=O)(=O)c3ccccc3)o2)cc1OC,-14.6%,–
CCOC(=O)c1ccc(NC(=O)CC2C(=O)N(c3cccc(OC)c3)C(=O)N2C2CCCCC2)cc1 (stereo not drawn),-24.8%,–
O=C(Oc1cc(OC(=O)c2ccccc2)c2c(c1)OC(c1ccc(OC(=O)c3ccccc3)c(OC(=O)c3ccccc3)c1)[C@@H](OC(=O)c1ccccc1)C2)c1ccccc1 (stereo partly drawn),7.22%,–
c1cnc(NC2C3CC4CC(C3)CC2C4)nc1 (stereo not drawn),-9.27%,–
COCC(C)NS(=O)(=O)c1ccc(N2CCCCS2(=O)=O)cc1 (stereo not drawn),-9.65%,–
Cc1ccc(OCCSc2nc3ccc(NC(=O)COc4ccc(C)cc4)cc3s2)cc1,-5.33%,–
CC1(C)OC2CC3C4CCC5=CC(=O)CCC5(C)C4(F)C(O)CC3(C)[C@]2(C(=O)CCl)O1 (stereo partly drawn),28.9%,–
COc1ccc(-c2nn3c(=O)cc(CN4CCN(C(=O)c5ccc(OC)c(OC)c5)CC4)nc3s2)cc1,-9.2%,–
CC(C)(C)NC(=O)COC(=O)c1cc(Cl)ccc1[N+](=O)[O-],-5.35%,–
COc1ccc(C23NCCN2C(=O)c2ccccc23)cc1 (stereo not drawn),-17.3%,–
COc1ccccc1-c1nc(NCc2cccs2)c2ccccc2n1,-20.1%,–
COc1ccc(-c2nc3cnc(OC)nc3n(Cc3ccc(F)cc3)c2=O)cc1,3.53%,–
OC[C@@H]1CN(Cc2ccncc2)C[C@H](n2cnc3c(N4CCN(c5ccccc5)CC4)ncnc32)O1,–,12.6 µM (active)
COc1ccc(Cn2ccnc2SCC(=O)NCc2ccco2)cc1,11.3%,–
Cc1[nH]c2c(C(=O)NCC3Cc4cccc(-c5cccnc5)c4O3)cccc2c1C (stereo not drawn),12.1%,–
CCOC(=O)c1cc2c(=O)n3ccccc3nc2n(Cc2ccco2)c1=NC(=O)c1ccc(F)cc1,1.4%,–
COc1ccccc1CN(C)c1nnnn1-c1ccccc1,-2.75%,–
COc1cc(CC(=O)Nc2nc(-c3ccc(F)c(F)c3)cs2)cc(OC)c1OC,–,20 µM (active)

Compound,"activity change, negative = inhibition",Potency
CCOC(=O)c1c(SCC(=O)Nc2cccc(C)c2C)nc(=O)[nH]c1C,-12.3%,–
CCS(=O)(=O)N1CCCC(C(=O)NCCCN(C)Cc2ccccc2)C1 (stereo not drawn),-15.3%,–
CCCS(=O)(=O)c1ncc(Cl)c(C(=O)Nc2scc(-c3ccccc3)c2C(=O)OCC)n1,–,25.1 µM (active)
Cn1c(SCC(=O)N2CCCc3ccccc32)ncc(C(=O)Nc2ccc(F)cc2)c1=O,-9.61%,–
Cc1c(C(=O)OC(C)C)sc(NC(=O)c2cccnc2)c1C#N,-17.2%,–
Cc1ccc(OCCCC(=O)N2CCOCC2)c(C)c1,32.4%,–
Cc1cccc(NC(=O)c2nc(S(=O)(=O)Cc3ccccc3)ncc2Cl)c1,–,10 µM (active)
CCOC(=O)C1CCN(C(=O)Nc2cccc(OC)c2)CC1,20%,–
COc1ccccc1-c1ccnc(-n2ncc(C(=O)NCCCN3CCOCC3)c2C)n1,-20.6%,–
CC(C)C1=CC2=CC[C@@H]3[C@](C)(CO)CCC[C@]3(C)C2CC1 (stereo partly drawn),-11%,–
O=C(c1csnn1)N1CCC[C@@]2(CCN(Cc3nccs3)C2)C1,-13%,–
O=C(NC(=S)NC1CCSC1=O)c1ccccc1F (stereo not drawn),48.4%,–
CCCCC/C=C\C/C=C\C/C=C\C=C\[C@H](CCCC(=O)O)OO,-15.4% [at 0.463 µM],–
CCN1/C(=C\c2ccc3ccccc3[n+]2CC)Sc2cc(C)ccc21,–,35.5 µM (active)
COc1ccc(CNc2ncncc2-c2ccccc2OC)c(OC)c1,-28%,–
CC(C)NC(=O)N1CC[C@@]2(CCCN(C(=O)c3cccc(F)c3)C2)C1,3.04%,–
CCCn1c(C)cc(C(=O)COC(=O)c2c(C)nn(-c3ccccc3)c2C)c1C,–,35.5 µM (active)
CC(C)CCOc1ccc(C(=O)C[N+]2(C)CCOCC2)cc1,-1.69%,–
Cc1ccc(C)c(N2CCN(C(=O)CCCCn3c(=O)[nH]c4ccccc4c3=O)CC2)c1,–,20 µM (active)
CCOC(=O)c1c(NC(=O)COC(=O)c2ccc(S(=O)(=O)C(F)F)cc2)sc(C(=O)N(C)C)c1C,0.764%,–
Cc1cc(C(=O)CSc2nc(N)cc(=O)[nH]2)c(C)n1CCc1ccc(Cl)cc1,–,22.4 µM (active)

Compound,"activity change, negative = inhibition",Potency
Fc1ccc2[nH]c3c(N4CCSCC4)ncnc3c2c1,–,3.16 µM (active)
CCCCn1c(SCc2ncc(-c3ccccc3)o2)nc2cc(S(N)(=O)=O)ccc21,–,28.2 µM (active)
CCCCn1c(N)c(N(CCOC)C(=O)c2cccc(S(=O)(=O)N(C)c3ccccc3)c2)c(=O)[nH]c1=O,-10.4%,–
Cc1ccc(CNC(=O)Cn2c(=O)ccc3cc(S(=O)(=O)N4CCCC4)ccc32)cc1,-21.1%,–
CC(C)(C)n1ncc2c(=O)n(Cc3ccc(Cl)cc3)cnc21,–,25.1 µM (active)
O=C(CCS(=O)(=O)c1ccc2c(c1)NC(=O)CO2)Nc1cccc(C(F)(F)F)c1,-28.2%,–
CCOC(=O)c1c(NC(=O)CCl)sc(C(=O)N(CC)CC)c1C,–,20 µM (active)
CC1(C)C=CC(=O)[C@]2(C)C1CC(=O)[C@]1(C)C2CC[C@@]2(C)C(c3ccoc3)OC(=O)C3OC321 (stereo partly drawn),5.98%,–
O=C(c1ccco1)N1CCC[C@@]2(CCN(c3ccccc3)C2)C1,–,inactive
CCN(CC)S(=O)(=O)c1ccc(N(C)Cc2cccc(OC)c2OC)nc1,–,20 µM (active)
Cc1cccc2nc(-c3ccc(Cl)s3)c(Nc3ccc4c(c3)OCCO4)n12,42.3%,–
CCOCCn1ccc2c(OCC(=O)NCc3ccc(C)cc3)cccc2c1=O,-9.21%,–
O=c1c(O)c(-c2ccc(O)cc2)oc2ccccc12,39.4%,–
CCS(=O)(=O)c1ncc(N(Cc2ccc(F)cc2)Cc2ccco2)c(C(=O)Nc2cc(C)ccc2C)n1,7.45%,–
O=C(COC(=O)CNC(=O)C1CCCCC1)NCc1ccccc1,2.61%,–
CC1CC(C)CN(C/C=C/c2ccccc2[N+](=O)[O-])C1 (stereo not drawn),-17.6%,–
COc1cccc(Cn2c(=O)c(CCc3ccccc3)nc3cnc(N(C)C)nc32)c1,-7.95%,–
Cc1ccc(C)c(N2CCN(C(=O)CCCCCn3c(=S)[nH]c4ccc(N5CCOCC5)cc4c3=O)CC2)c1,–,3.16 µM (active)
Cc1nnnn1/C(=C\c1ccccc1)C(=O)OCC(=O)N1CC2(C)CC1CC(C)(C)C2 (stereo not drawn),–,31.6 µM (active)
O=C(NCCCc1ccccc1)c1ccc2c(c1)sc1nc(-c3ccc(F)cc3)cn12,-2%,–
CC(C)(CNC(=O)Cc1ccc(Cl)cc1Cl)N1CCOCC1,–,inactive
